Results as given in PubChem BioAssay AID485336 (The Scripps Research Institute Molecular Screening Center, 2010).
Entries with a potency or affinity are not part of this list.

Each compound was assayed against Krueppel-like factor 5 (Homo sapiens) (UniProt Q13887) (assay: reduction of KLF5 protein levels, late-stage follow-up, orthogonal assay for KLF5 inhibitor project, western blot, chemiluminescence, DLD-1 cells, titration (AID 485336)). Conditions: DLD-1 KLF5 protein level, 24 h; series mostly up to 20 µM; inhibition: at the top concentration;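 active = average inhibition at 10 µM of 40% or more; inactive = average inhibition at 10 µM below 40%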.
Sequence of Krueppel-like factor 5 (Homo sapiens) (Q13887 whole entry, looked up): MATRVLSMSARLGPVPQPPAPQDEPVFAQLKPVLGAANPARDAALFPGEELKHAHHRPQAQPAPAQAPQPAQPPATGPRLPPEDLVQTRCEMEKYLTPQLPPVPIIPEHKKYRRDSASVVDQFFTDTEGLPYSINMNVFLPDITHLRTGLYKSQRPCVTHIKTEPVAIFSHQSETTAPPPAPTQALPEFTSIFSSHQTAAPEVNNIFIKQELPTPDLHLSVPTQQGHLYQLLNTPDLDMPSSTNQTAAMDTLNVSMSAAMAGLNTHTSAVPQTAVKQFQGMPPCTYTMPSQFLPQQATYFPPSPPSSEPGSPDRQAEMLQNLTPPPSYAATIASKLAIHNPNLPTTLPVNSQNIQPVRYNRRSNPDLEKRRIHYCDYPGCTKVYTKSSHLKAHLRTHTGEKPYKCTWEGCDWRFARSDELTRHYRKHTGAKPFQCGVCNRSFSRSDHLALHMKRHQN

inhibition, inactive:
CCOC(=O)c1sc(NC(=O)c2ccc3ncsc3c2)nc1C -11.7%
CCCc1ccc(-c2ccc(/C=C/C(=O)O)cc2)nc1 4.12%
COC(=O)c1ccc2nc(Nc3nc4ccc(F)cc4s3)sc2c1 13.5%
CCOC(=O)c1sc(NC(=O)c2cc3c(s2)CCC(C)C3)nc1C (stereo not given) -2.2%
Cc1ccc2nc(NC(=O)CCCc3nc4ccccc4s3)sc2c1 13.5%
